Holding throughout (test): DAPPL (digital affinity profiling via proximity ligation, sequencing); 10 mM Tris-HCl pH 7.5, 50 mM NaCl, 1 mM DTT, 4% glycerol, room temperature, 30 min; GST-TFs on glutathione beads, 16-mer random dsDNA library, 0.1% formaldehyde crosslink after washing; high values mean tight binding
For one assay, the target named is T1, FEV (Homo sapiens, UniProt Q99581 1-238).
T1 sequence: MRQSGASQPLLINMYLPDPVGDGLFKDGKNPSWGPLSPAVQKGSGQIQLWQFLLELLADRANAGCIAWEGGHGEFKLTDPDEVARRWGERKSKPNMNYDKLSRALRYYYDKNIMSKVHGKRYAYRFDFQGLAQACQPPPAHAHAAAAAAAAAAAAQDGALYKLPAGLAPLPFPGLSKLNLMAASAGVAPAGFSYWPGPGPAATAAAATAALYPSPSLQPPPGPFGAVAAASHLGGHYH
The note with it: protein: recombinant; tags: N-terminal GST; dsDNA, one strand shown. A digest of the protocol: (§1)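 Human transcription factors were made in yeast as GST fusions, captured on glutathione beads and barcoded with DNA. With a tag-only sample included, the pool was incubated with 200 nmole of a random double-stranded 16-mer DNA library in Tris/NaCl/DTT/glycerol buffer at room temperature for 30 min, then crosslinked with 0.1% formaldehyde after washing, ligated by proximity, amplified and sequenced. For binding signal, each hexamer's read frequency for a factor is divided by its frequency for the tag-only sample.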

Another assay concerns the target ETV5 (Homo sapiens, UniProt P41161 1-510). The conditions noted are these: protein: recombinant; tags: N-terminal GST; dsDNA, one strand shown. Summed up: as §1
The target of a further assay is HSF1 (Homo sapiens, UniProt Q00613 1-529). The conditions noted are these: protein: recombinant; tags: N-terminal GST; chain copies: 3; dsDNA, one strand shown. Summed up: as §1
Chain of HSF1 (Q00613 whole entry): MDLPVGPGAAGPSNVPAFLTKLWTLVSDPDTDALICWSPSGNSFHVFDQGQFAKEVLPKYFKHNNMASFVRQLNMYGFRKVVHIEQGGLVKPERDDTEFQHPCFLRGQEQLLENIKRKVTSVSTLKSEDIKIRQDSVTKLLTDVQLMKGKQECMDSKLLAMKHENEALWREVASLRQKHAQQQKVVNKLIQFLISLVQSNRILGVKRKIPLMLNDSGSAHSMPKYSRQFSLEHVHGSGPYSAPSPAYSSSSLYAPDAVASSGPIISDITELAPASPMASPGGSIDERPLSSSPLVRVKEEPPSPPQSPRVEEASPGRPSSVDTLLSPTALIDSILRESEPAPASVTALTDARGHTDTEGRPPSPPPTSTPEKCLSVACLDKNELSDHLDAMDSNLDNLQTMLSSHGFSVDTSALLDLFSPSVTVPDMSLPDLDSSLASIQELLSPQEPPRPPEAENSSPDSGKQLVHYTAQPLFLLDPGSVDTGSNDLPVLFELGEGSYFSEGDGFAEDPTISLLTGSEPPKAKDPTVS
Another assay concerns the target T2, SPIC (Homo sapiens, UniProt Q8N5J4 1-248).
T2 sequence: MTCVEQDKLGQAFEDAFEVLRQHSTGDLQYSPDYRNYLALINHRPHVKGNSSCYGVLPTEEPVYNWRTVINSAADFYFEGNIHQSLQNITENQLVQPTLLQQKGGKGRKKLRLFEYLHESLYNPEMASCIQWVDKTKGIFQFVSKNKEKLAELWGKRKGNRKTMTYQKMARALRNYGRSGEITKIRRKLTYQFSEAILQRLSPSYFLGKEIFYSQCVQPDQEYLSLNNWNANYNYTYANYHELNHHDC
The note with it: protein: recombinant; tags: N-terminal GST; dsDNA, one strand shown. Summed up:
as §1

The next assay deals with ELF4 (Homo sapiens, UniProt Q99607 1-663). The conditions noted are these: protein: recombinant; tags: N-terminal GST; dsDNA, one strand shown. A digest of the protocol:
as §1

For a further assay, the target named is T3, ELK4 (Homo sapiens, UniProt P28324-2 1-405).
T3 sequence: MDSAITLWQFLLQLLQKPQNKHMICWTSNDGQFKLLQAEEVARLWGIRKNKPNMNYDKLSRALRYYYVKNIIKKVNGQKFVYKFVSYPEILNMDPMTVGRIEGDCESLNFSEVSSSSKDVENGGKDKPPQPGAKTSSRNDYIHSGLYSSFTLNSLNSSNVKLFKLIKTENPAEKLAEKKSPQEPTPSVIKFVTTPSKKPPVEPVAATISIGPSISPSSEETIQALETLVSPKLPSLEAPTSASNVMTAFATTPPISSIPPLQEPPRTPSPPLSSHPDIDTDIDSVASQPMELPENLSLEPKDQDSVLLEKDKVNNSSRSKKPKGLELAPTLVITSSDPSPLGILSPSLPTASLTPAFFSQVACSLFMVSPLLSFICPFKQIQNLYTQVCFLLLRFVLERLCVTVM
The conditions noted are these: protein: recombinant; tags: N-terminal GST; dsDNA, one strand shown. A digest of the protocol: as §1

A further assay concerns the target T4, ETV2 (Homo sapiens, UniProt O00321 1-342).
T4 sequence: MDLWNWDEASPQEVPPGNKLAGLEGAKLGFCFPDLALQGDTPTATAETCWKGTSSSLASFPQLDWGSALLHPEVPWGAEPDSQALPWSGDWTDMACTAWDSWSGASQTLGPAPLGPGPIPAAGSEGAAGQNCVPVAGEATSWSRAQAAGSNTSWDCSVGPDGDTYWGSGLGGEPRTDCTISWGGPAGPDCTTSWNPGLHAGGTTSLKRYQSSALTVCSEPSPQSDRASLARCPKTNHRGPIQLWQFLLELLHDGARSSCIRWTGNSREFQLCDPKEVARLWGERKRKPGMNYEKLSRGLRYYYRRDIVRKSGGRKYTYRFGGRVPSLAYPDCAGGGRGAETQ
The conditions noted are these: protein: recombinant; tags: N-terminal GST; dsDNA, one strand shown. Summed up:
as §1

A further assay concerns the target T5, ELF3 (Homo sapiens, UniProt P78545 1-371).
T5 sequence: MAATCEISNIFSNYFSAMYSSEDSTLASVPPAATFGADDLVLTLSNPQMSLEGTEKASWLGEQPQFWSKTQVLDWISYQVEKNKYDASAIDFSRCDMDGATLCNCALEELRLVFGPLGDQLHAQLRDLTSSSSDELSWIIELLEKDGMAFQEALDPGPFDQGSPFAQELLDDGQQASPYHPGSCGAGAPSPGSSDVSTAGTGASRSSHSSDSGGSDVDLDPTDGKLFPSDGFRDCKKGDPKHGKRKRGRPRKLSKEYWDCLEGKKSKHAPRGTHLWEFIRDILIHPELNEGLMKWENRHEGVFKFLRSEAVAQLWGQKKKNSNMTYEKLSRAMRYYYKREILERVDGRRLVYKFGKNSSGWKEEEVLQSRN
The note with it: protein: recombinant; tags: N-terminal GST; dsDNA, one strand shown. A digest of the protocol:
as §1

For the next assay, the target named is CRX (Homo sapiens, UniProt O43186 1-299). The note with it: protein: recombinant; tags: N-terminal GST; dsDNA, one strand shown. Summed up: as §1
Chain of CRX (O43186 whole entry): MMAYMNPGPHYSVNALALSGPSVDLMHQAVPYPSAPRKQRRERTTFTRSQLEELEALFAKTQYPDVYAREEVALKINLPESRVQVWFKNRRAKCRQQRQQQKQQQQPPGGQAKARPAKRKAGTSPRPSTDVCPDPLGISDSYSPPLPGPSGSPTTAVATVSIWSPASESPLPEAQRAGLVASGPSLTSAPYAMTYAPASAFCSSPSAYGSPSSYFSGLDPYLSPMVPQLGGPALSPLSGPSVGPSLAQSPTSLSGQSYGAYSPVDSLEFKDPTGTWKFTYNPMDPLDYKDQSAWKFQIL
Another assay concerns the target ETV1 (Homo sapiens, UniProt P50549 1-477). The note with it: protein: recombinant; tags: N-terminal GST; dsDNA, one strand shown. Summed up:
as §1

Another assay has as its target T6, ERF (Homo sapiens, UniProt P50548 1-548).
T6 sequence: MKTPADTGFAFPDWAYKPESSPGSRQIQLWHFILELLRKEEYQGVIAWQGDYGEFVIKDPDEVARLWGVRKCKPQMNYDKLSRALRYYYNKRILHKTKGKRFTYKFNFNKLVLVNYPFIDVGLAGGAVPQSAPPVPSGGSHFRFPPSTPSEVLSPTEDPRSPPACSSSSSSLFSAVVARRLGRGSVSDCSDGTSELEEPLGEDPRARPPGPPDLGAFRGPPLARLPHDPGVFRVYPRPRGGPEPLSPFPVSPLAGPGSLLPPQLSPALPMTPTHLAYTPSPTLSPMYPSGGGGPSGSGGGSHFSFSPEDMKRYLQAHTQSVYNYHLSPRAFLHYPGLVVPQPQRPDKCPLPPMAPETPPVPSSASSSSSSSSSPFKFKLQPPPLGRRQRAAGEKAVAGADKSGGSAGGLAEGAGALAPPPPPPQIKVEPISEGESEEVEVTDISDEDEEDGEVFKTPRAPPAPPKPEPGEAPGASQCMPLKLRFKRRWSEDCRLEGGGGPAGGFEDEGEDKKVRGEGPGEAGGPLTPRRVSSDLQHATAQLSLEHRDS
The note with it: protein: recombinant; tags: N-terminal GST; dsDNA, one strand shown. A digest of the protocol: as §1

For another assay, the target named is T7, ETV3L (Homo sapiens, UniProt Q6ZN32 1-361).
T7 sequence: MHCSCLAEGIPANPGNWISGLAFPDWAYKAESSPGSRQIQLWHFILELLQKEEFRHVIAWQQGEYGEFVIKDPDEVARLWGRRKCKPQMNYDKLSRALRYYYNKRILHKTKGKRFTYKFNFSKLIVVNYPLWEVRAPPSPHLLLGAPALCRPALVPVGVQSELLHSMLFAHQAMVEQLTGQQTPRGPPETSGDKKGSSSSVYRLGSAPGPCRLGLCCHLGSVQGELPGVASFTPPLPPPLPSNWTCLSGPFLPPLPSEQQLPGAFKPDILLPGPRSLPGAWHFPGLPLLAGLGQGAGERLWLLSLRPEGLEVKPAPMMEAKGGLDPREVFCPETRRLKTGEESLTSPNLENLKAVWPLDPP
The conditions noted are these: protein: recombinant; tags: N-terminal GST; dsDNA, one strand shown. A digest of the protocol: as §1

The next assay deals with T8, ETS2 (Homo sapiens, UniProt P15036 1-469).
T8 sequence: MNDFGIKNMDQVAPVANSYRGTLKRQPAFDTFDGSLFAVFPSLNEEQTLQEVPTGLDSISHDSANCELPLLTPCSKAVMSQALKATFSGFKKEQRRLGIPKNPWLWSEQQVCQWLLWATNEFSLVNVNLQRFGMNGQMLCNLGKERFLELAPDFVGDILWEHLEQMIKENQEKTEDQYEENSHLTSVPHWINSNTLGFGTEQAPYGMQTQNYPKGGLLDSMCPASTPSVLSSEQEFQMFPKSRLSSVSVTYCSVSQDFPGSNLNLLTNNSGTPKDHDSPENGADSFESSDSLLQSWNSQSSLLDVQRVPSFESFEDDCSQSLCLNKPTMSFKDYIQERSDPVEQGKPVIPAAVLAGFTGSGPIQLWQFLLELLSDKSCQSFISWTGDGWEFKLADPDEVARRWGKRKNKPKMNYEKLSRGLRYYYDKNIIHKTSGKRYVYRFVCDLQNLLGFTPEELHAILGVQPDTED
The conditions noted are these: protein: recombinant; tags: N-terminal GST; dsDNA, one strand shown. Summed up: as §1

The next assay deals with T9, SPDEF (Homo sapiens, UniProt O95238 1-335).
T9 sequence: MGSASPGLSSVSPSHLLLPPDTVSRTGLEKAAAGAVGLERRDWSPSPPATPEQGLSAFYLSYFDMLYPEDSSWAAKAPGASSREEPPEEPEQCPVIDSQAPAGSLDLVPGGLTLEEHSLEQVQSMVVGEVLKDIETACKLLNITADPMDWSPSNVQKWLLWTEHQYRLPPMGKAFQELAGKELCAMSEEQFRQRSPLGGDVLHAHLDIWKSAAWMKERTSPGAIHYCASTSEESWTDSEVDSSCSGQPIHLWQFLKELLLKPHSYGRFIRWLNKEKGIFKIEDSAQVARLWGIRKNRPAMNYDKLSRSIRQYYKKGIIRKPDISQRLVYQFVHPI
The note with it: protein: recombinant; tags: N-terminal GST; dsDNA, one strand shown. A digest of the protocol: as §1

A further assay addresses T10, ETV7 (Homo sapiens, UniProt Q9Y603 1-341).
T10 sequence: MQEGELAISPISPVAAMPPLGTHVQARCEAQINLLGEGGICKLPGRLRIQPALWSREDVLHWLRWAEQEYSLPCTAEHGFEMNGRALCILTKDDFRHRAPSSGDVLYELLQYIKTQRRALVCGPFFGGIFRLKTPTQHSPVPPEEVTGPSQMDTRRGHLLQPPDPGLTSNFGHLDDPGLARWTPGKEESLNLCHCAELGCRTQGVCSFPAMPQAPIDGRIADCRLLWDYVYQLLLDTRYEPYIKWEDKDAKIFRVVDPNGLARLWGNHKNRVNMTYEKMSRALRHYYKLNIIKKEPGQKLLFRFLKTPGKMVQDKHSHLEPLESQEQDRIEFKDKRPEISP
The conditions noted are these: protein: recombinant; tags: N-terminal GST; dsDNA, one strand shown. A digest of the protocol:
as §1

For another assay, the target named is T11, ELF5 (Homo sapiens, UniProt Q9UKW6-2 1-255).
T11 sequence: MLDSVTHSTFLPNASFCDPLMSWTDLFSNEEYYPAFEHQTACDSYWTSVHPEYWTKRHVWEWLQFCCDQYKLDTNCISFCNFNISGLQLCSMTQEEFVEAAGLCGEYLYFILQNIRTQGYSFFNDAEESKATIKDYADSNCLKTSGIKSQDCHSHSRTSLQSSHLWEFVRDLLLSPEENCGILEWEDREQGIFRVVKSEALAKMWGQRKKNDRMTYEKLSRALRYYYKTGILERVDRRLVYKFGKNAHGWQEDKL
The note with it: protein: recombinant; tags: N-terminal GST; dsDNA, one strand shown. A digest of the protocol: as §1

A further assay deals with T12, ETV3 (Homo sapiens, UniProt P41162-2 1-143).
T12 sequence: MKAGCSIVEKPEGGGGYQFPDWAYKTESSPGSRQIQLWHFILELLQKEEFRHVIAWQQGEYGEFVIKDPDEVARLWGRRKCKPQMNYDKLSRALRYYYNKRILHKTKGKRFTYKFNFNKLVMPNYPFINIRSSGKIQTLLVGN
The note with it: protein: recombinant; tags: N-terminal GST; dsDNA, one strand shown. Summed up: as §1

For a further assay, the target named is ETV6 (Homo sapiens, UniProt P41212 1-452). The note with it: protein: recombinant; tags: N-terminal GST; dsDNA, one strand shown. A digest of the protocol:
as §1

Chain of ETV5 (P41161 whole entry): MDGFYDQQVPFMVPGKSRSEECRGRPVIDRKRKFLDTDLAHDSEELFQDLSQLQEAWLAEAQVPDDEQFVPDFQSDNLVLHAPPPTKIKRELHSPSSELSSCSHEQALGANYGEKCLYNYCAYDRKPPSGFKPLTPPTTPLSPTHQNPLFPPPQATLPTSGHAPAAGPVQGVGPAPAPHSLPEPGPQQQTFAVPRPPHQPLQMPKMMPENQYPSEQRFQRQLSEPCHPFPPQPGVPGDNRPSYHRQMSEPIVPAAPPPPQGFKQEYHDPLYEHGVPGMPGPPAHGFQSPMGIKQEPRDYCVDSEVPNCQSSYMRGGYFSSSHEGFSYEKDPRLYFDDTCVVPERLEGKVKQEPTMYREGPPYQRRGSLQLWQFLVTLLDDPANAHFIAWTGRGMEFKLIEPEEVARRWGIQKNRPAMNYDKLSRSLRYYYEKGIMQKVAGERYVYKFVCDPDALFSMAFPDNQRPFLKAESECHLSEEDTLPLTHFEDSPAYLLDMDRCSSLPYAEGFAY
Chain of ETV6 (P41212 whole entry): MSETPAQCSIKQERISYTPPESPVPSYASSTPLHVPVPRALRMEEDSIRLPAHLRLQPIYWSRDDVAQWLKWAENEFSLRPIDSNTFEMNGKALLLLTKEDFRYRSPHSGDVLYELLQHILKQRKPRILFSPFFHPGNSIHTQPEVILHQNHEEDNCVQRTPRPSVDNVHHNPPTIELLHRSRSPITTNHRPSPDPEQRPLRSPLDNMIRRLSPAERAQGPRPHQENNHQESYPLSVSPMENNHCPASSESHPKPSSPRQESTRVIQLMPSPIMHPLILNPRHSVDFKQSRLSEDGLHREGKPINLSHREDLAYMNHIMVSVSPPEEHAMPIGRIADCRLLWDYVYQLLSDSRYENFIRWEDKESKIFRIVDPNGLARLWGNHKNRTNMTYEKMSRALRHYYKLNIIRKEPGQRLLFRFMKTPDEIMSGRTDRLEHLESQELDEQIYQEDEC
Chain of ELF4 (Q99607 whole entry): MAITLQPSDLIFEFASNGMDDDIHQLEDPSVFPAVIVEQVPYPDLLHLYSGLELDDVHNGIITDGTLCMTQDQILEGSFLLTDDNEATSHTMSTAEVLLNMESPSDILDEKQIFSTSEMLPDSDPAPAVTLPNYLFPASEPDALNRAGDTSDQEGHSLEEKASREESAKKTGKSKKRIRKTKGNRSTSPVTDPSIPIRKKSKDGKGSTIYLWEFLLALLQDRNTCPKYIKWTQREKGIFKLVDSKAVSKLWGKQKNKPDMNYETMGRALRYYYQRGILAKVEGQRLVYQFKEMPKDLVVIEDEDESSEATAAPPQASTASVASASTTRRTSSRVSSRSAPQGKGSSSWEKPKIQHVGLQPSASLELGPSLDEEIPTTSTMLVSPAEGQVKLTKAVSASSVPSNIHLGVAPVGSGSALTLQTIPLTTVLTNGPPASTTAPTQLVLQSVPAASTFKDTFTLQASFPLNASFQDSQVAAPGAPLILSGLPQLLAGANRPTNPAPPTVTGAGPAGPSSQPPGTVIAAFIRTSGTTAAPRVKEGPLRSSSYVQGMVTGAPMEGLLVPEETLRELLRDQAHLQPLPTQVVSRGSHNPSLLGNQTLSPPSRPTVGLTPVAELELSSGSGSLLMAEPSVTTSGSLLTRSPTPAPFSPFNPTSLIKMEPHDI
Chain of ETV1 (P50549 whole entry): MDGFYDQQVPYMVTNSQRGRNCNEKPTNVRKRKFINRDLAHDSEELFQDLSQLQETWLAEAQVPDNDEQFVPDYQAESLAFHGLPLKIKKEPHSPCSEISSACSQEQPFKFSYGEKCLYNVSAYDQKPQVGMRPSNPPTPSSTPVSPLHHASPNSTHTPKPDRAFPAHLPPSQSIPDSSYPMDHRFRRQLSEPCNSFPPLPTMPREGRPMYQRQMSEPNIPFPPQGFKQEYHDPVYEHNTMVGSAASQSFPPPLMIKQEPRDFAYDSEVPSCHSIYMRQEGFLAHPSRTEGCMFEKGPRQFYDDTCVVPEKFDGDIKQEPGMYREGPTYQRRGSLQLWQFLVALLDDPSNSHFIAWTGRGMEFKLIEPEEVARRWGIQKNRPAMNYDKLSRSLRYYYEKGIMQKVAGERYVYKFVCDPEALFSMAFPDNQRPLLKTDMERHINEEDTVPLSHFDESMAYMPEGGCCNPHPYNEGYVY

CTCCTA: the binding signal with FEV was 1.32 fold enrichment (6-mer frequency, TF over GST control); with ETV5, 1.28 fold enrichment (6-mer frequency, TF over GST control); with HSF1 it was 1.39 fold enrichment (6-mer frequency, TF over GST control); with SPIC, 1.49 fold enrichment (6-mer frequency, TF over GST control); with ELF4, 1.44 fold enrichment (6-mer frequency, TF over GST control); with ELK4 it was 1.46 fold enrichment (6-mer frequency, TF over GST control). The binding signal in the assay with ETV2 was 1.24 fold enrichment (6-mer frequency, TF over GST control); in the assay with ELF3, 1.31 fold enrichment (6-mer frequency, TF over GST control); in the assay with CRX, 1.49 fold enrichment (6-mer frequency, TF over GST control); with ETV1 it was 1.29 fold enrichment (6-mer frequency, TF over GST control); with ERF, 1.49 fold enrichment (6-mer frequency, TF over GST control); in the assay with ETV3L, 1.36 fold enrichment (6-mer frequency, TF over GST control). The binding signal is 1.32 fold enrichment (6-mer frequency, TF over GST control) in the assay with ETS2; 1.34 fold enrichment (6-mer frequency, TF over GST control) with SPDEF; 1.37 fold enrichment (6-mer frequency, TF over GST control) in the assay with ETV7; 1.41 fold enrichment (6-mer frequency, TF over GST control) with ELF5; 1.23 fold enrichment (6-mer frequency, TF over GST control) with ETV3; 1.29 fold enrichment (6-mer frequency, TF over GST control) with ETV6.

(Values after paper PMC7862700, “An all-to-all approach to the identification of sequence-specific readers for epigenetic DNA modifications on cytosine”.)
